According to ChEMBL document CHEMBL1961873, “Compounds: GSK PKIS; Assays: Nanosyn kinase panel” (2012):

Assays:
[1] = target: MAP/microtubule affinity-regulating kinase 3 (Homo sapiens) (UniProt P27448); conditions: at 1 µM;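 also: reported values are averaged percent inhibition of MARK3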
[2] = target: T1, MAP/microtubule affinity-regulating kinase 4 (Homo sapiens) (UniProt Q96L34); conditions: at 0.1 µM
T1 sequence (whole entry): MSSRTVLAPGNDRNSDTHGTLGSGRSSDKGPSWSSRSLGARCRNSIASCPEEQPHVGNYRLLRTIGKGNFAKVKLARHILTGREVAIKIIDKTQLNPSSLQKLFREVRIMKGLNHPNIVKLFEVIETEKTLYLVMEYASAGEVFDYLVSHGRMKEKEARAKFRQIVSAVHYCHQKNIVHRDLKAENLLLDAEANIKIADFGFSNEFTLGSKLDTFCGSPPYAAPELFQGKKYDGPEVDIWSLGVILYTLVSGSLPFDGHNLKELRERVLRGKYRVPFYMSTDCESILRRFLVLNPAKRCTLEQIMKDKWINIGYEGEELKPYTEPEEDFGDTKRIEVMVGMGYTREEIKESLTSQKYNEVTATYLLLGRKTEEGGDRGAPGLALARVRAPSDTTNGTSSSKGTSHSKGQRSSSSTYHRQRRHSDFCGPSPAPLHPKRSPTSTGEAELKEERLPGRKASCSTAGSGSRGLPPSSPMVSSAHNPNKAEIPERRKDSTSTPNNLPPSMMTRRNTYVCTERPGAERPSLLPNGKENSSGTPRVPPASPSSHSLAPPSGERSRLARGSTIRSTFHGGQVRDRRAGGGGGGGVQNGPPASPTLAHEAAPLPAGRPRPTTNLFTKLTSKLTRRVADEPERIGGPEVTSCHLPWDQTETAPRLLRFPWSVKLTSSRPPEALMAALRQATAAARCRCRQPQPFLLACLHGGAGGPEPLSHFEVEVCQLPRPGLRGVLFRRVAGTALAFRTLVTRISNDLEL

[3] = target: T1, MAP/microtubule affinity-regulating kinase 4 (Homo sapiens); conditions: at 1 µM
[4] = target: Maternal embryonic leucine zipper kinase (Homo sapiens) (UniProt Q14680); conditions: at 0.1 µM
Chain of Maternal embryonic leucine zipper kinase (Homo sapiens) (Q14680 whole entry, looked up): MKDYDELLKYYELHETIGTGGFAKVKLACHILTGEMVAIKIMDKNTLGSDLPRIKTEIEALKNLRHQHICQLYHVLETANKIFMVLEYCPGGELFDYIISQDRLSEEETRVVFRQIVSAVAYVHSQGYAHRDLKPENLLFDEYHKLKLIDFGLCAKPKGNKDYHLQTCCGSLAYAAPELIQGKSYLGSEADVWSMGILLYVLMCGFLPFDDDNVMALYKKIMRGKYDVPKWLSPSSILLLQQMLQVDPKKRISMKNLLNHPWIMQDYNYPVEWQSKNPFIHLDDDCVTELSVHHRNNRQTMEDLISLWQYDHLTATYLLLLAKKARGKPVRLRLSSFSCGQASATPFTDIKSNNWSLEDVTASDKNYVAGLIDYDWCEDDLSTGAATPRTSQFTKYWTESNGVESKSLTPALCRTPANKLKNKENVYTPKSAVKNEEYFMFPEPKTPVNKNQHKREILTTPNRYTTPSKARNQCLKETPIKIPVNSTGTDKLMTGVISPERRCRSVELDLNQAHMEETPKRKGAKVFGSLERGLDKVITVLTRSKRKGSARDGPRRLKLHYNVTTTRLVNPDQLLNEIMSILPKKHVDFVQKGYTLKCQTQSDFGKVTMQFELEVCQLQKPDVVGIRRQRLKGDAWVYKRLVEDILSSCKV

[5] = target: Maternal embryonic leucine zipper kinase (Homo sapiens) (UniProt Q14680); conditions: at 1 µM
[6] = target: MAP kinase-interacting serine/threonine-protein kinase 1 (Homo sapiens) (UniProt Q9BUB5); conditions: at 0.1 µM
Chain of MAP kinase-interacting serine/threonine-protein kinase 1 (Homo sapiens) (Q9BUB5 whole entry, looked up): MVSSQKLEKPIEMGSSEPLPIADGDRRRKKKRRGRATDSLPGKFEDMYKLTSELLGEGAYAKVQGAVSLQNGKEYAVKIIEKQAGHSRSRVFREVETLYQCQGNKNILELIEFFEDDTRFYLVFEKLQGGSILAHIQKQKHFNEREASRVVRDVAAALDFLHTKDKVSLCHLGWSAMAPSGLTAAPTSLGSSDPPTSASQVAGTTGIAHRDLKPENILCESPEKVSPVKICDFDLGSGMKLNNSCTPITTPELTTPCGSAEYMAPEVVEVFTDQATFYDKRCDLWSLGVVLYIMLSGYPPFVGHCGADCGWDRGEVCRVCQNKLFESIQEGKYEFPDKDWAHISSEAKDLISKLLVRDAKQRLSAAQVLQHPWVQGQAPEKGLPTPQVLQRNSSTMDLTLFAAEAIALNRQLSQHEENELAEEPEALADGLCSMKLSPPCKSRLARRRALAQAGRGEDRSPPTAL

[7] = target: MAP kinase-interacting serine/threonine-protein kinase 1 (Homo sapiens) (UniProt Q9BUB5); conditions: at 1 µM
[8] = target: MAP kinase-interacting serine/threonine-protein kinase 2 (Homo sapiens) (UniProt Q9HBH9); conditions: at 0.1 µM
Chain of MAP kinase-interacting serine/threonine-protein kinase 2 (Homo sapiens) (Q9HBH9 whole entry, looked up): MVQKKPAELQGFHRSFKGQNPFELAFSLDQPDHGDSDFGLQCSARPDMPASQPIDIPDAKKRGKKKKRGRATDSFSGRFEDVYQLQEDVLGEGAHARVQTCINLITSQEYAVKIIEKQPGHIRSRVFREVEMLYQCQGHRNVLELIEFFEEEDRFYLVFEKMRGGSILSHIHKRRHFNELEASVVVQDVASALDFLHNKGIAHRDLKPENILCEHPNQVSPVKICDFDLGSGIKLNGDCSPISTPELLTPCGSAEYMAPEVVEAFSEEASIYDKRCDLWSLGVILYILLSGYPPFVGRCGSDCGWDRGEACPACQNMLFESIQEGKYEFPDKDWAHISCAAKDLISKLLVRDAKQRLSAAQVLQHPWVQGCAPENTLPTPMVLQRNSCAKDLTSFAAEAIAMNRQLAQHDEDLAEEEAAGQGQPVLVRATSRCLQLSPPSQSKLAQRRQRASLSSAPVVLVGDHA

[9] = target: MAP kinase-interacting serine/threonine-protein kinase 2 (Homo sapiens) (UniProt Q9HBH9); conditions: at 1 µM
[10] = target: Serine/threonine-protein kinase MARK2 (Homo sapiens) (UniProt Q7KZI7); conditions: at 0.1 µM
Chain of Serine/threonine-protein kinase MARK2 (Homo sapiens) (Q7KZI7 whole entry, the tested form may be a part): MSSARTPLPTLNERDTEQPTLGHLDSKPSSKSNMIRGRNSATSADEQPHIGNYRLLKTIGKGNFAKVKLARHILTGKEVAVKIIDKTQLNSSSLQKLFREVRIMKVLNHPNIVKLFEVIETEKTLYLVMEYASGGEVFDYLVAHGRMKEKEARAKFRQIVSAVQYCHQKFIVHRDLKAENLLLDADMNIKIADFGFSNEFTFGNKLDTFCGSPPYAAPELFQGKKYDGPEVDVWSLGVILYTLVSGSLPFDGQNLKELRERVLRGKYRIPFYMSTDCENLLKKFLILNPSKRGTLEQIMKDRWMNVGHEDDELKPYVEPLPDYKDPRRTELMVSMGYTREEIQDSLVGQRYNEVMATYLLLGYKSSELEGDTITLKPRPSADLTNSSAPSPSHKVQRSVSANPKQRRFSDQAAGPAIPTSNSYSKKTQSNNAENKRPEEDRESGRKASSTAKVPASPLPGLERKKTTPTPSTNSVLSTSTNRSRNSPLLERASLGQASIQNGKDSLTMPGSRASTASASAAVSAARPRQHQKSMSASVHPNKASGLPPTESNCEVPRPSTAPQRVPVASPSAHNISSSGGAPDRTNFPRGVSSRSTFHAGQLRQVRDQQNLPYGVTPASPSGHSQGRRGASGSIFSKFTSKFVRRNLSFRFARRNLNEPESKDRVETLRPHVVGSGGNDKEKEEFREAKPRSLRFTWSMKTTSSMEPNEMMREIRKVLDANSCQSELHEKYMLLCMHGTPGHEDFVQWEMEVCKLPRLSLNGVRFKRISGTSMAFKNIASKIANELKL

[11] = target: Serine/threonine-protein kinase MARK2 (Homo sapiens) (UniProt Q7KZI7); conditions: at 1 µM
[12] = target: PAS domain-containing serine/threonine-protein kinase (Homo sapiens) (UniProt Q96RG2); conditions: at 0.1 µM
[13] = target: PAS domain-containing serine/threonine-protein kinase (Homo sapiens) (UniProt Q96RG2); conditions: at 1 µM
[14] = target: Phosphorylase b kinase gamma catalytic chain, skeletal muscle/heart isoform (Homo sapiens) (UniProt Q16816); conditions: at 0.1 µM
Chain of Phosphorylase b kinase gamma catalytic chain, skeletal muscle/heart isoform (Homo sapiens) (Q16816 whole entry, looked up, canonical isoform): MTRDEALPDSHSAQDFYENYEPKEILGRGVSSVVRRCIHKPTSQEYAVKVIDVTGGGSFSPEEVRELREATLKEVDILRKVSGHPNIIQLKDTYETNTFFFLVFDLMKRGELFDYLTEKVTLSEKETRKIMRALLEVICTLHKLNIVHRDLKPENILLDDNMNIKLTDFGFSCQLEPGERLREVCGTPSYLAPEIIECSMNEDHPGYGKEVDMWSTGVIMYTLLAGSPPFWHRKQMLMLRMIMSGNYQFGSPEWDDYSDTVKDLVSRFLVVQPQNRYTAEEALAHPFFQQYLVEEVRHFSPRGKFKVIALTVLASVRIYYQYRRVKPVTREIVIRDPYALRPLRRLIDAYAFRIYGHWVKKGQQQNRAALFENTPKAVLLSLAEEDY

[15] = target: Phosphorylase b kinase gamma catalytic chain, skeletal muscle/heart isoform (Homo sapiens) (UniProt Q16816); conditions: at 1 µM
[16] = target: T2, Phosphorylase b kinase gamma catalytic chain, liver/testis isoform (Homo sapiens) (UniProt P15735); conditions: at 0.1 µM
T2 sequence (whole entry): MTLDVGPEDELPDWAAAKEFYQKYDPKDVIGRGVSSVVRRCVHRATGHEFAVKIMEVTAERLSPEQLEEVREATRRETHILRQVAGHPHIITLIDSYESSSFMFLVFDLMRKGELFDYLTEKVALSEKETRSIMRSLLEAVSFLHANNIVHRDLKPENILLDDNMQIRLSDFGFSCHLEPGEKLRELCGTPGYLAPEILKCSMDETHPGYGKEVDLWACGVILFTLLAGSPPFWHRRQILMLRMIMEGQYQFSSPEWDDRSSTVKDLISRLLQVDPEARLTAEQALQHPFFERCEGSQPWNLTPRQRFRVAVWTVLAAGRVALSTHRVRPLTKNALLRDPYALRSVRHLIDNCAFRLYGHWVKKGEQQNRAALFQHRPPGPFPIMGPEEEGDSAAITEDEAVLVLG

[17] = target: T2, Phosphorylase b kinase gamma catalytic chain, liver/testis isoform (Homo sapiens); conditions: at 1 µM
[18] = target: Serine/threonine-protein kinase pim-1 (Homo sapiens) (UniProt P11309); conditions: at 0.1 µM
Chain of Serine/threonine-protein kinase pim-1 (Homo sapiens) (P11309 whole entry, looked up): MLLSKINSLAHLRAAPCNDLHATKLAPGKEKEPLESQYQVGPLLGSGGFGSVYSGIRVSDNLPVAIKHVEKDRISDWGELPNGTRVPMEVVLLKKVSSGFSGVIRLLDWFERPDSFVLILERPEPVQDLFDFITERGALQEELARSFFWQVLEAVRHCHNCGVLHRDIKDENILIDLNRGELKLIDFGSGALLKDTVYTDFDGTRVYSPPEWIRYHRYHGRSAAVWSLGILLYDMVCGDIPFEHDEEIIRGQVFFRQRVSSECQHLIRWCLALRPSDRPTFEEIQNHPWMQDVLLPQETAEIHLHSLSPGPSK

[19] = target: Serine/threonine-protein kinase pim-1 (Homo sapiens) (UniProt P11309); conditions: at 1 µM
[20] = target: Serine/threonine-protein kinase pim-2 (Homo sapiens) (UniProt Q9P1W9); conditions: at 0.1 µM;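 also: reported value is the mean percent inhibition of PIM2, measured in the GSK PKIS kinase inhibitor set screen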
Chain of Serine/threonine-protein kinase pim-2 (Homo sapiens) (Q9P1W9 whole entry, looked up): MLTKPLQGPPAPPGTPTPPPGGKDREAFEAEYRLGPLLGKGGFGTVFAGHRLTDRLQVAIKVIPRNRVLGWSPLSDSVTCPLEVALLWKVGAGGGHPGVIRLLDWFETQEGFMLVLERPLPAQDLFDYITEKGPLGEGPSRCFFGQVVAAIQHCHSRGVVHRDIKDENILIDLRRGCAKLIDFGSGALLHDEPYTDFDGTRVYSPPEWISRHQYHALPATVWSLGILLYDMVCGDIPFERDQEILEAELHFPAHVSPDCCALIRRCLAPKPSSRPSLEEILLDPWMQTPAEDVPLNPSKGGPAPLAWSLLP

Chain of MAP/microtubule affinity-regulating kinase 3 (Homo sapiens) (P27448 whole entry, looked up): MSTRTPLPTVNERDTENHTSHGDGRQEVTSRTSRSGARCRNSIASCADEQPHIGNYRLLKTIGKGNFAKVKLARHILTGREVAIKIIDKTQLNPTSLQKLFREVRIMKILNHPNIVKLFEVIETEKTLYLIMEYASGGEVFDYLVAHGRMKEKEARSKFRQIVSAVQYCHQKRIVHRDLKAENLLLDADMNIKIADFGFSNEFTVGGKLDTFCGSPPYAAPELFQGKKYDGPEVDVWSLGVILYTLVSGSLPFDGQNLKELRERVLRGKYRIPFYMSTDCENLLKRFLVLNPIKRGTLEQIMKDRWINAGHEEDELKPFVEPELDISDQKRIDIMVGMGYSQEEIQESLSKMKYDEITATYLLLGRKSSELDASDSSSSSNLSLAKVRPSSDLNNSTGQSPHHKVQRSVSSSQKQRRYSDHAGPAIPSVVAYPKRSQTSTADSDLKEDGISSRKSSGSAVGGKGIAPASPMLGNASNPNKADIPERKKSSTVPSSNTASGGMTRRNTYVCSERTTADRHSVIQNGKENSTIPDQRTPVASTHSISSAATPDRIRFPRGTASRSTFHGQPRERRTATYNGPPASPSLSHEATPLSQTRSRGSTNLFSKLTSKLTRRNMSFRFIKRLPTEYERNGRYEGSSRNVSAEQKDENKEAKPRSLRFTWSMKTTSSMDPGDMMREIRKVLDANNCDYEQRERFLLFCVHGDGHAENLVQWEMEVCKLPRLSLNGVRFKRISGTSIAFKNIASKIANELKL

Row | SMILES | inhibition [1] [%] | inhibition [2] [%] | inhibition [3] [%] | inhibition [4] [%] | inhibition [5] [%] | inhibition [6] [%] | inhibition [7] [%] | inhibition [8] [%] | inhibition [9] [%] | inhibition [10] [%] | inhibition [11] [%] | inhibition [12] [%] | inhibition [13] [%] | inhibition [14] [%] | inhibition [15] [%] | inhibition [16] [%] | inhibition [17] [%] | inhibition [18] [%] | inhibition [19] [%] | inhibition [20] [%]
1 | OCc1ccc(-c2nc(-c3ccccn3)c(-c3ccc4c(c3)OCO4)[nH]2)cc1 | 4.42 | 1.75 | 2.19 | 6.02 | 4.4 | 2.65 | 2.54 | 0.41 | 0.09 | 1.8 | 2.05 | 0.83 | -1.14 | 2.77 | -6 | 5.91 | 2.21 | 0.78 | 0.98 | 0.72
2 | CCS(=O)(=O)c1ccc(OC)c(Nc2ncc(-c3cccc(OC)c3)o2)c1 | 2.05 | 0.15 | 1.64 | 2.89 | 11.4 | 4.25 | 17 | 1.44 | 10.6 | -0.52 | 1.4 | 0.21 | -1.97 | 1.03 | 18.3 | 2.69 | -0.05 | 1.53 | 2.93 | 0.07
3 | N#Cc1cccc(Nc2nccc(-c3cnn4ncccc34)n2)c1 | 13.1 | 1.74 | 9.89 | 12.5 | 55.9 | 6.09 | 22.5 | 5.65 | 33 | 1.3 | 9.5 | 0.25 | 0.01 | 15.8 | 58.3 | 7.04 | 22.2 | 1.44 | 12.4 | 0.59
4 | COc1cccc(-n2ncc3c(N/N=C/c4ccc(C)cc4)ncnc32)c1 | 6.9 | 2.42 | 5.11 | 5.47 | 12.6 | 4.37 | 9.69 | 3.79 | 11.2 | 2.05 | 6.23 | -0.93 | 0.57 | 2.43 | 10 | 5.73 | 5.98 | 1.21 | 3.51 | -0.44
5 | CN(C)CCCn1c(-c2nonc2N)nc2cnccc21 | 3.45 | 2.41 | 3.46 | 6.89 | 20.1 | 1.87 | 5.5 | 0.54 | -0.09 | 1.6 | 2.24 | -0.11 | -0.83 | 2.33 | 2.88 | 4.54 | 2.43 | 2.81 | 18.9 | -0.04
6 | NC(=O)c1sc(-n2cnc3ccccc32)cc1OCc1ccccc1Br | 5.83 | 1.43 | 5.23 | 4.71 | 10.1 | 2.14 | 11.7 | 0.25 | 4.3 | 1.95 | 6.32 | -0.54 | -0.07 | 2.76 | 6.49 | 4.32 | 5.93 | 0.2 | 3.08 | -0.36
7 | Cc1ccc(NC(=O)CC2CC2)cc1-c1ccc(C(=O)NCC2CC2)cc1 | 1.71 | 1 | -0.01 | 4.17 | 2.02 | 2.59 | 7.07 | 1.63 | 5.54 | -1.05 | 0.03 | -0.28 | 0.77 | 3.12 | 5.93 | 4.45 | 4.9 | 1.51 | 0.73 | -0.33
8 | Cc1nc(-c2ccccc2)n2nc(NCCCN3CCOCC3)ncc12 | 4.15 | 1.2 | 2.72 | 1.4 | 1.29 | 2.43 | 4.9 | 1.85 | 3.34 | -0.89 | 0.71 | 0.65 | -0.06 | 0.52 | 4.26 | 3.22 | 3.98 | -0.82 | 0.37 | 0.19
9 | CN(c1ccc(NC(=O)Nc2ccc(OC(F)(F)F)cc2)cc1)c1ccnc(Nc2cccc(S(N)(=O)=O)c2)n1 | -0.68 | 0.65 | 1.56 | 0.77 | -2.07 | 29.2 | 73.3 | 20.5 | 67.3 | -1.1 | -1.52 | 0.55 | 0.28 | 1.77 | 9.58 | 3.6 | 2.53 | 0.23 | -0.84 | 0.55
10 | COC(=O)c1ccc2c(c1)C(=Cc1cc(Br)c(O)c(Br)c1)C(=O)N2 | 3.71 | 0.93 | 5.08 | 6.21 | 22.2 | 1.07 | 5.73 | 2.35 | 19 | 0.84 | 4.91 | -1.3 | -0.51 | 0.67 | 7.49 | 4.41 | 3.92 | 8.81 | 50.9 | 10.7
11 | COc1cc(Nc2nccc(-c3cnn4ncccc34)n2)cc(OC)c1 | 34.1 | 3.44 | 22.1 | 7.1 | 43.9 | 1.97 | 10.2 | 3.13 | 17.2 | 2.81 | 20 | 0.79 | -0.31 | 7.9 | 39.2 | 2.69 | 15.6 | 1.41 | 6.3 | 1.22
12 | COc1ccc(-c2nn3ncccc3c2-c2ccnc(Nc3cccc(C(F)(F)F)c3)n2)cc1 | 3.49 | 1.29 | 1.74 | 2.53 | 1.64 | 1.88 | 3.34 | 0.77 | 1.76 | -0.74 | 1.37 | 0.84 | 0.1 | 3.78 | 4.58 | 4.42 | 4.66 | 0.05 | 0.66 | 0.02
13 | CCn1c(-c2nonc2N)nc2ccc(F)cc21 | 3.73 | 2.45 | 1.33 | 1.93 | 8.51 | 3.42 | 9.46 | 2.9 | 9.38 | 2.57 | -0.64 | 1.69 | 0.49 | 6.81 | 7.3 | 7.81 | 12.6 | 0.08 | 1.85 | -0.12
14 | c1ccc(Nc2ncc(-c3ccccc3)o2)cc1 | 4.02 | 2.77 | 4.32 | 5.53 | 9.84 | 1.77 | 3.22 | 0.51 | 4.71 | 0.14 | 2.64 | -0.05 | -0.71 | 2.61 | 10.9 | 6.62 | 6.17 | 1.47 | 3.45 | -1.31
